# About 3,100 (0.86%) of roughly 360,000 compounds were called active. What follows is part of a selection rich in actives, with near analogues and random picks from the rest. Values without a mark were called inactive.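 How the source made its calls: active means inhibition or corrected inhibition above about 18%, plus a signal ratio from 0.5 to 1.5 (limit read from the data, passing the limit was not always enough); inactive means the rest.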
# Target: Neuropilin-1 (Homo sapiens) (UniProt O14786)
# Assay: NRP-1/CendR peptide interaction modulators – biochemical, fluorescence polarization, uHTS, primary screen (AID 602438)
# Settings: FAM-RPARPAR peptide binding to NRP-1, fluorescence polarization; at 25 µM; active compounds read high
# Neuropilin-1 (Homo sapiens), sequence (O14786 whole entry, looked up): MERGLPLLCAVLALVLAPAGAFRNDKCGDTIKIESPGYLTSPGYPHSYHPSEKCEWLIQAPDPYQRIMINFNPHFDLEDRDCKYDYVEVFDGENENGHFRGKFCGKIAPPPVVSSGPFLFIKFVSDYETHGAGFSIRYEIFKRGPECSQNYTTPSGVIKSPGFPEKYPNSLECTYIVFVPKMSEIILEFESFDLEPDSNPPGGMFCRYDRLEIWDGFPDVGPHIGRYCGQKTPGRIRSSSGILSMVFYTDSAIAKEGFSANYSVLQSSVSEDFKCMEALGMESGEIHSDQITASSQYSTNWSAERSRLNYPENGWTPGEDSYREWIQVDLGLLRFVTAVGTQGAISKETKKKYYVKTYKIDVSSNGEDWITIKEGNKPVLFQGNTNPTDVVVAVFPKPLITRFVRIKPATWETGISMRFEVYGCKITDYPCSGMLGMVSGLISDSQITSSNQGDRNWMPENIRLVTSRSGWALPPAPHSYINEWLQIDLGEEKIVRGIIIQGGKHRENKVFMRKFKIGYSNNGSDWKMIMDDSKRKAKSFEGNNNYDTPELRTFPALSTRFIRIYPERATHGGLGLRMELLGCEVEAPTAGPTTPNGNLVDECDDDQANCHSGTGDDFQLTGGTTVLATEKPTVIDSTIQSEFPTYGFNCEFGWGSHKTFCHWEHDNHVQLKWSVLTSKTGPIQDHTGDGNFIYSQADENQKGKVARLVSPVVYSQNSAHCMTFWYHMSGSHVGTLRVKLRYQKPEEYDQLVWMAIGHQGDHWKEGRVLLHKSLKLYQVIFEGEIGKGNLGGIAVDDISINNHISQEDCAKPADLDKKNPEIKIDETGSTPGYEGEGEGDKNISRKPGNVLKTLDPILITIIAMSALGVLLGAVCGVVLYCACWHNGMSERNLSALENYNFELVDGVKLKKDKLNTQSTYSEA
row,Compound,inhibition
1,Cc1ccc(S(=O)(=O)N(CC(O)CN2CCCCC2)c2cccc([N+](=O)[O-])c2)cc1 (stereo unspecified),-0.8%
2,COCCOC(=O)C1=C(C)Nc2nc(C)nn2C1c1ccccc1 (stereo unspecified),36.8% (active)
3,COc1ccccc1OCCC(=O)OCC(=O)NC(=O)NC(C)(C)C,-7.2%
4,COCC(=O)Nc1cc(C(=O)OC)cc(C(=O)OC)c1,5.2%
5,Cc1ccccc1Cn1c(C)c(C(=O)NCc2cccc(C(F)(F)F)c2)sc1=O,-0.6%
6,Cc1cc2c(cc1C)N(C(=O)CN1C(=O)c3ccccc3C1=O)C(C)(C)c1ssc(=S)c1-2,23.1% (active)
7,Cc1cc(/C=N/NC(N)=O)c(C)n1C1CCCCC1,-11.5%
8,CSc1nnnn1-c1c(C)cc(C)cc1C,9.3%
9,O=C(Nc1nnc(COc2ccccc2)s1)Nc1ccccc1F,-10.8%
10,O=C(NCc1ccc2c(c1)OCO2)C1CCCN(S(=O)(=O)c2cccs2)C1 (stereo unspecified),-10.1%
11,O=C(c1cccc(F)c1)N1CCN(c2ccc([N+](=O)[O-])c(N3CCCCC3)c2)CC1,44.3% (active)
12,COc1ccc(COCCN2CCN(S(=O)(=O)c3ccccc3)CCC2=O)cc1,28.5% (active)
13,CCC(=O)c1ccc(OC(=O)/C=C/c2cc(OC)c(OC)c(OC)c2)cc1,2.2%
14,O=C(CN1CCN(Cc2ccc(F)cc2Cl)C1=O)NCc1cccs1,-1.9%
15,O=C1N[C@H](Cc2c[nH]c3ccccc23)COC(=O)[C@H](Cc2ccc(F)cc2)C/C=C\C[C@H]1CC(=O)N(CCO)Cc1ccccc1,22.7% (active)
16,COc1ccc(-c2oc3ncnc(NCCCO)c3c2-c2ccc(OC)cc2)cc1,4.1%
17,COc1cc2c(C(=O)O)c(C)n(C)c2c2ccccc12,-42.6%
18,CC1CCN(S(=O)(=O)c2ccc(S(=O)(=O)NCc3ccco3)cc2)CC1,8.7%
19,COc1ccc(CN(C)C(=O)Cc2c[nH]c3ccccc23)c(OC)c1OC,-1.4%
20,CC(C)C(C(=O)NCc1ccco1)N(CC1CCCO1)C(=O)CNS(=O)(=O)c1ccc(F)cc1 (stereo unspecified),15.8%
21,Cc1ccc(S(=O)(=O)NC(=O)c2cccc(C)c2)cc1,-0.5%
22,O=c1nc(NO)ccn1C1CCCO1 (stereo unspecified),7.6%
23,CCN(CC)S(=O)(=O)c1ccc(C(=O)N2CCN(C3=NS(=O)(=O)c4ccccc43)CC2)cc1,-0.8%

row,Compound,inhibition
1,Cc1ccccc1C(=O)N1CCC(C(=O)Oc2ccc(C#N)cc2)CC1,-0.1%
2,CCOC(=O)CSc1nccc(N(C)C)c1C#N,25.2% (active)
3,O=C(CP(=O)(c1ccccc1)c1ccccc1)N1CCOCC1,12.2%
4,CCOC(=O)Cc1ncccc1C(=O)Nc1ccc(OC(F)(F)F)cc1,29.7% (active)
5,CCOC(=O)c1ccc(NC(=S)N2CCN(c3ccccn3)CC2)cc1,11.2%
6,COc1ccc(C2CC(c3cccs3)=NN2C(=O)CSc2nncs2)cc1OC (stereo unspecified),28.8% (active)
7,CCOC(=O)c1csc(CCNC(=O)c2oc3c(Cl)cc(C)cc3c2C)n1,24.9% (active)
8,CCN(CC)CCN1C(=O)C2C(C(=O)Nc3ccc(Br)cc3)C3C=CC2(O3)C1C(=O)NC1CCCCC1 (stereo unspecified),10%
9,COc1ccc(C)cc1N(CC(=O)NC(C)c1ccccc1)S(C)(=O)=O (stereo unspecified),3.7%
10,CCNC(=O)COC(=O)/C=C/c1c(C)nn(Cc2cccc(OC)c2)c1Cl,-6.8%
11,Cn1cccc1C1(C(F)(F)F)NCCNC1=O (stereo unspecified),-1.4%
12,CC1O[C@H](OC2C(COC3OC(CO)C(O)[C@H](O)C3O)OC(OC3CC[C@]4(C)C(CC[C@@]5(C)[C@@H]4C=C[C@]46OC[C@@]7(CCC(C)(C)C[C@H]74)C(O)C[C@@]56C)C3(C)C)C(O)C2O)C(O)C(O)C1O (stereo partly specified),23.7% (active)
13,CC1(C(=O)NCc2ccc3c(c2)OCO3)CCN1C(=O)Cc1cccs1 (stereo unspecified),3%
14,CNS(=O)(=O)c1cnccc1N1CCN(c2cccc(C)c2)CC1,-5.1%
15,CCc1c(N=O)c(-c2ccccc2)n(O)[n+]1[O-],5.4%
16,O=C(c1ccccc1)c1cccn1CC(=O)N1CCN(c2ccc(F)cc2)CC1,-4.3%
17,COC(=O)c1cccc(N(C(=O)CNC(=O)c2cccs2)C(C(=O)NCC2CCCO2)c2ccc(OC)c(OC)c2)c1 (stereo unspecified),6.4%
18,O=C(CSc1ccc(-c2ccc(-n3cccn3)cc2)nn1)Nc1ccc([N+](=O)[O-])cc1,15.2%
19,COc1ccccc1C1C(C(N)=O)=C(C)Nc2nc(CCCO)nn21 (stereo unspecified),3.8%
20,N#Cc1cccc(CSc2ncnc(N)n2)c1,12.4%
21,CCOC(=O)c1cc(NC(=O)c2ccc(Cl)cc2)c(=O)oc1-c1ccccc1,24.4% (active)
22,C/C(N)=C(\C#N)C(=O)NCCc1ccccn1,-1.8%
23,Cc1cccc(N2CCN(C(=O)c3cnn4c(C(F)F)cc(-c5ccccc5)nc34)CC2)c1C,3.9%

# Reference: PubChem BioAssay AID602438 (Sanford-Burnham Center for Chemical Genomics, 2012)
